# ChEMBL document CHEMBL4513216, “Probing the Open Global Health Chemical Diversity Library for Multistage-Active Starting Points for Next-Generation Antimalarials” (ACS Infect Dis, 2020)
# Out of some 69,000 compounds screened, about 8,600 (12%) showed an effect of 50% or more. The entries come from a sample that favours strong results as a whole.
# Test system: Plasmodium berghei
# Experiment: Screen against P. berghei liver stage (PbLuc), transformed with Luciferase, at 10uM
# Assay type: functional, HepG2
# Conditions: tested at 10 uM
row,SMILES,INHIBITION [%]
1,CN(C)Cc1ccc(C(=O)N2CCCC(COc3ccc(F)cc3)C2)o1 (stereo not given),63
2,Cc1noc(C)c1CN1C[C@H]2CN(Cc3cccc(F)c3)C[C@H]2C1,41.2
3,Cc1cc(C(=O)N(CC(=O)O)CC(C)C)ccc1F,40.9
4,O=C(Nc1nc2c(s1)CN(S(=O)(=O)C1CC1)CC2)c1cccc(Cl)c1,26
5,CCN(c1ccccc1)S(=O)(=O)c1cc(C(=O)O)cc2c1CCC2,56.5
6,O=C(CCSc1ccccc1)NCC1CCN(Cc2ccsc2)CC1,27.6
7,Cc1cccc(C)c1NC(=O)c1n[nH]c(-n2cnnc2)n1,19.6
8,Cc1ccc(C(=O)N2CCC3(CCN3c3ncccn3)C2)cn1 (stereo not given),78.9
9,CC(c1ccc2c(c1)OCO2)n1cc2nc(N(C)C)[nH]cc-2c1=O (stereo not given),39.3
10,O=C(Nc1cnn(CC(F)F)c1)c1cccc(-n2cnnn2)c1,20.6
11,Cc1cnc(CNc2ccccc2CN(C)C(=O)c2cccs2)o1,55.6
12,CC(C)n1cnnc1C1CCCN(S(=O)(=O)c2c[nH]cn2)C1 (stereo not given),36.3
13,COC(=O)CSCc1noc(-c2ccc(C)cc2)n1,91.3
14,COc1ccc(CN2C[C@@H]3COC[C@H](N4CCN(C)CC4)[C@@H]3C2)cc1,40.4
15,c1ccc(CCNc2ncnc3c2CCN(Cc2c[nH]cn2)CC3)cc1,37.3
16,c1cc(CO[C@@H]2CC[C@H]3[C@H]2OCCN3Cc2ccoc2)ccn1,55.7
17,CC(C)N1CCOC(CC(=O)N2CCCN(Cc3ccncc3)CC2)C1 (stereo not given),58.5
18,Cn1ncc(NC(=O)Cn2ccc(-c3cccc(F)c3)n2)n1,7.39
19,Cc1ccc(-c2cnnc(N3CCCC3c3nccs3)n2)o1 (stereo not given),12.6
20,CCS(=O)(=O)Nc1ccn(Cc2c(F)cccc2Cl)n1,-39.5
21,CS(=O)(=O)NC1CCCN(C(=O)Nc2ccccc2Cn2cccn2)C1 (stereo not given),20.9
22,Cc1cnn(C2CN(CC(O)Cn3cccn3)C2)c1 (stereo not given),36.6
23,CCOCC(O)CN1CCN(C(=O)c2cc(C)ccc2F)CC1 (stereo not given),-59.4

row,SMILES,INHIBITION [%]
1,Cc1nc(C)n(CC2CCCN(CCCOc3ccc(F)cc3)C2)n1 (stereo not given),40.2
2,COCCNC(=O)[C@H]1C[C@@H]2CCN(c3ccncn3)C[C@H]2O1,7.53
3,Cn1c(=O)[nH]c(=O)c2c1nc1n2CC(c2ccc(Cl)cc2)O1 (stereo not given),7.92
4,Cc1cc(C(=O)N2C[C@@H]3CC[C@H]2CN(C)C3)ccc1Cl,18.2
5,COCc1csc(NC(=O)N2CCC(Cc3cnn(C)c3)C2)n1 (stereo not given),-27.8
6,CCn1ncc(CN2C[C@@H]3CCCN3C[C@H]2CCSC)c1C,2.71
7,CC(C(=O)N1CCCCC1)n1nc(-c2cccs2)cc(N)c1=O (stereo not given),23
8,COCC1COCCC12CCN(CCc1ccccc1)CC2 (stereo not given),2.3
9,Cc1cccc(-n2cc(CNc3ncnc4c3CCNCC4)cn2)c1,16
10,COCC(=O)NCC1CCC(c2nnc(-c3ccncc3)o2)CC1 (stereo not given),13.7
11,Cc1cc(NC2CCc3nc(C(C)C)nn3C2)n2ncnc2n1 (stereo not given),49.1
12,Cc1cnn(CC2CCCCN2C(=O)c2ccc3nncn3c2)c1 (stereo not given),35.9
13,Cc1nc2n(n1)CC(NCc1cnn(-c3ccccc3)n1)CC2 (stereo not given),-39.4
14,CC(=O)N1CC(=O)N(c2ccccc2)CC12CCN(Cc1nccs1)C2 (stereo not given),-0.912
15,COCCCN1Cc2cccc(NC(=O)c3ccccc3Cl)c2C1,50
16,O=C(N1CCCC1)C1(Cc2ccc(-c3cccs3)cc2)CCNC1 (stereo not given),50.9
17,Cc1ccc(CNC(=O)CN2C=Nc3ccccc3S2(=O)=O)s1,22.3
18,Cc1cc(C)c(CNc2cnn(CC(O)CN(C)C)c2)c(C)c1 (stereo not given),29.8
19,CC(C)CSCCCNC(=O)C1CCOC1 (stereo not given),33.7
20,Cc1ncc2c(n1)C1(CCN(C(=O)C(C)C)CC1)OCC2,3.89
21,COc1ccc(CN2C[C@@H]3COC[C@@H](N4CCN(C)CC4)[C@@H]3C2)cc1,68.4
22,CC(C)n1c(=O)c2ccccc2n(CCN(C)C)c1=O,-0.29
23,CC(C)(C)c1nc(CN2CCCC2c2nnc3ccccn23)no1 (stereo not given),57.2

row,SMILES,INHIBITION [%]
1,Cc1cnc(N2CC[C@@H](N3CCOCC3)[C@@H]2Cc2ccncc2)nc1,33.4
2,O=C(COCc1ccccc1Cl)N1CCN(c2cnccn2)CC1,-9.51
3,O=C(CC[C@@H]1CCCN2CCCC[C@H]12)N1CCC(c2nnc[nH]2)CC1,-9.8
4,COCC(=O)N1CCC(c2cc3nc(C)cc(C(F)(F)F)n3n2)CC1,20.15
5,CN1C[C@@H](COCC2CC2)[C@H]2CCN(Cc3ccco3)CC[C@H]2C1=O,46.7
6,COc1cccc(CC(=O)NCCc2nnc3n2CCCCC3)c1,-11.3
7,COc1cc2c(cc1CNCc1cccnc1-n1cccn1)OC(C)C2 (stereo not given),68.9
8,Nc1nnc(CCCNc2ncnc3c2CCN(C(=O)C2CC2)C3)s1,-45
9,CCn1ccc2ccc(CN3CCCC3c3nc(C(C)C)no3)cc21 (stereo not given),61.2
10,c1cncc(-c2ncnc3c2CCN(Cc2ccsc2)CC3)c1,3.58
11,CS(=O)(=O)CCCC(=O)Nc1cc(Cl)c(Cl)cn1,15.7
12,CCCc1cncnc1N1CCC(NCc2ccc(O)cc2)CC1,29.9
13,Cc1noc(C)c1CN1C[C@H](OCC(=O)N(C)C)[C@H]2COC[C@H]21,15.3
14,Cn1nc(C(=O)N2CCOCC2)cc1C(=O)Nc1ccc(Cl)cc1Cl,-8.66
15,Cc1noc([C@@]23CCO[C@@H]2CCN(C(=O)c2cc(C)c(C)s2)C3)n1,57.1
16,NC(=O)N1CC[C@H](O)[C@@H]1Cc1ccccc1,46.9
17,CC(C(=O)N1CCCN(Cc2ccc(C#N)cc2)CC1)n1cncn1 (stereo not given),27.65
18,Cc1cc2cc(CNC3CCN(CC4CCOC4)CC3)oc2cc1C (stereo not given),48.5
19,CCC(=O)N1CCC2(CC1)c1nc[nH]c1CCN2S(C)(=O)=O,1.81
20,O=C1NCCCCC1SCc1coc(-c2ccccc2)n1 (stereo not given),35.5
21,COC(=O)CN(C(=O)c1cccc(F)c1Cl)c1cccc(C)n1,29.8
22,Cn1nc(C2CCCN(Cc3cccc(F)c3)C2)c2nccnc21 (stereo not given),31.3
23,O=C(Cc1cccc(F)c1)N1CCCCC1c1ccn2ccnc2n1 (stereo not given),9.1

row,SMILES,INHIBITION [%]
1,O=C(NC1CCN(C2CC2)C1)c1cn(-c2ccc(F)cc2)nn1 (stereo not given),14.3
2,COc1ccc(-c2cc(C(=O)NCCCn3ccnc3C)n(C)n2)cc1,18.3
3,Fc1ccc(-c2nc(CN3CCCCC3Cn3cncn3)co2)cc1 (stereo not given),-0.113
4,CC(C)n1cc(C(=O)N2CCN(c3cccc(C(F)(F)F)c3)CC2)cn1,62.8
5,CC(CNC(=O)N1CCSCC1)Cc1cccs1 (stereo not given),-18.2
6,COc1cccc(CNCCc2cccc(C(N)=O)c2)c1,-0.758
7,CC(C)n1ccnc1Cn1ccc2ncccc2c1=O,-9.91
8,CC1N(c2cnn(C)c2)C(=O)COC12CCN(c1ncccn1)CC2 (stereo not given),58.3
9,COc1ccccc1CN1C[C@@H](F)[C@@H](OCc2nc3ccccc3[nH]2)C1,45.2
10,CC(C)N(Cc1cccnc1)C(=O)CSc1ccc(C#N)cc1,2.82
11,CCC[C@H]1CN(CCS(C)(=O)=O)C[C@@H]1NC(=O)c1cc(CC)on1,50.1
12,CC(=O)NCCOc1cccc(Br)c1,48.8
13,O=C(O)CCc1cc2n(n1)CCCN(C(=O)c1ccc(F)cc1F)C2,-13.5
14,O=S1(=O)CCN(CCCc2ccc(Cl)cc2)CC1,15
15,O=C(NCc1ccc(Cl)s1)c1cc(CN2CCCC(O)C2)on1 (stereo not given),49.9
16,Cc1ccc(C2c3c(n[nH]c3C)N=C3COC(=O)C32)cc1C (stereo not given),55.3
17,COc1cc(N2C[C@H](OCc3cccnc3)[C@H]3OCCC[C@H]32)ncn1,10.6
18,O=C1CC2(CCCCN2C(=O)c2ccco2)CN1c1cccnc1 (stereo not given),76.5
19,Cc1nc(C2CCCN2C(=O)CN(C)Cc2ccccc2)no1 (stereo not given),34
20,CCOCC(O)CN1CCN(C(=O)c2ccsc2)CC1 (stereo not given),43.4
21,O=C(CNCc1ccccc1Cn1cccn1)Nc1cnccn1,38.5
22,CCc1nnc(CN(C)CC2CCCCC2)o1,61.1
23,CSCC(C)(O)CNC(=O)c1ccc(Br)cc1F (stereo not given),-59.2

row,SMILES,INHIBITION [%]
1,Cc1cnc(C(=O)N2C[C@@H]3CC[C@H]2CN(c2cnccn2)C3)cn1,-55.1
2,CCOCCS(=O)(=O)c1nnc(NCCOC)s1,12.2
3,COC(=O)c1ccc(N2CCN(C(=O)c3ccco3)C(C)C2)cc1 (stereo not given),-34
4,Clc1cc(N2CCN(C3CCOCC3)CC2)nc2[nH]ccc12,5.91
5,Cc1nnsc1CNC(=O)c1ccc2c(c1)nc(N1CCOCC1)n2C,-24.6
6,Cc1nn(C)c(N2CCOCC2)c1CNCc1ccccc1CO,-25.9
7,Cc1cc(NC(=O)C2CCN(c3ncccc3C#N)CC2)no1,50.1
8,CN(C)S(=O)(=O)N1CCC(c2ccncc2)CC1,-33.4
9,O=C(CCNS(=O)(=O)c1ccccc1)N1CCOC(c2ccccc2)C1 (stereo not given),-74.1
10,CCc1[nH]c2ccc(CNC(=O)Cc3c(C)nc(N)nc3C)cc2c1C,43.9
11,CN(Cc1ccsc1)C(=O)CN1CCc2c(ncn2C)C1,-1.15
12,Cc1ccnc(CNC(=O)C2CC(=O)N(CCN(C)C)C2)c1 (stereo not given),8.41
13,O=C(CO)N1CCC(F)(F)C2(CCN(c3ccccc3)C2)C1 (stereo not given),31.4
14,COCc1nn(C(C)C)c2c1CCN(Cc1nccs1)C2,-11.6
15,CCOCCC1(CNC(=O)c2ccncc2)CCC1,-37.7
16,CCOC(=O)N1CCc2ccccc2C12CCNCC2,50.4
17,COc1ccc(Oc2ncccc2NC(=O)N2CCOCC2C)cc1 (stereo not given),28.7
18,Cc1cc(CN2CCC(N(C)Cc3nnc(C4CC4)n3C)C2)on1 (stereo not given),19.2
19,O=C1NCCN1C1CCN(CCc2cccs2)CC1,29.5
20,CN1CCOC(C(=O)Nc2nc(-c3ccc(Cl)cc3)n[nH]2)C1 (stereo not given),-29.5
21,CC1N(C)C(=O)COC12CCN(C(=O)CCc1ccccc1)CC2 (stereo not given),6.83
22,Cc1cncc(C(=O)N2CCO[C@H]3[C@H](Oc4ccccn4)CC[C@@H]32)c1,72.9
23,Cc1nc(N2C[C@@H](CN3CCCN(C)CC3)[C@@H](CO)C2)c2ccsc2n1,50.1
